Inconclusive results are not listed. A call without a number means that no potency is given here. Active and inactive are the calls of the source. Calls follow the shape of the full dose curve. Peptide text beside a SMILES is read from it.
Target: D(2) dopamine receptor (Homo sapiens) (UniProt P14416)
Assay: Dopamine D2 receptor (DRD2) small molecule agonists, cell-based qHTS assay (AID 1963594); also: nearly all actives have a fitted effect of over 35% in size
Conditions: HEK293-DRD2 cAMP HTRF, agonist mode, 30 min; series mostly up to 92.4 µM
Text: National Center for Advancing Translational Sciences [NCATS]
Division of Preclinical Innovation [DPI]
U.S. Environmental Protection Agency [EPA]
National Institutes of Environmental Health Sciences [NIEHS]
National Toxicology Program [NTP]
U.S. Food and Drug Administration [FDA]
DRD2 is the D2 subtype of the dopamine receptor, which is coupled to Gi subtype of G protein-coupled receptor. This G protein-coupled receptor inhibits adenylyl cyclase activity. The DRD2-HEK293 cell line stably expressing D2 dopamine receptor can be used for screening agonists and antagonists of interactions between D2 and its ligands. The Hek293-DRD2 cAMP assay is based on HTRF technology. It measures changes of cAMP accumulation in response to Gi coupled GPCR activation or inhibition.
Tox21 Assay Protocol Summary:
DRD2-Hek293 cells were dispensed at 600 cells/3uL/well in 1536-well white plates using a Multidrop Dispenser. After the assay plates were incubated at a 37 C/5% CO2 incubator for 24 h, 1 uL of Ro20-1724 at final concentration of 0.1 mM was transferred to the assay plate by a Flying Reagent Dispenser. Following Ro20-1724 addition, 23 nL of compound dissolved in DMSO, positive controls or DMSO only was added to the assay plates via Wako pintool station. The assay plates were incubated at room temperature for 10 min. Next, 1 uL of NKH477 at 200nM was added into the plates. After the assay plates were incubated at room temperature for an additional 30 min, 2.5 ul/well of cAMP-d2 and 2.5 ul/well of anti-cAMP-cryptate were added respectively into the assay plates using a Flying Reagent Dispenser. The plates were incubated at room temperature for 1 h. The fluorescence intensity in the plates was measured at 340 nm excitation and 665 & 620 nm emission by an Envision plate reader.

Sequence of D(2) dopamine receptor (Homo sapiens) (P14416 whole entry, looked up): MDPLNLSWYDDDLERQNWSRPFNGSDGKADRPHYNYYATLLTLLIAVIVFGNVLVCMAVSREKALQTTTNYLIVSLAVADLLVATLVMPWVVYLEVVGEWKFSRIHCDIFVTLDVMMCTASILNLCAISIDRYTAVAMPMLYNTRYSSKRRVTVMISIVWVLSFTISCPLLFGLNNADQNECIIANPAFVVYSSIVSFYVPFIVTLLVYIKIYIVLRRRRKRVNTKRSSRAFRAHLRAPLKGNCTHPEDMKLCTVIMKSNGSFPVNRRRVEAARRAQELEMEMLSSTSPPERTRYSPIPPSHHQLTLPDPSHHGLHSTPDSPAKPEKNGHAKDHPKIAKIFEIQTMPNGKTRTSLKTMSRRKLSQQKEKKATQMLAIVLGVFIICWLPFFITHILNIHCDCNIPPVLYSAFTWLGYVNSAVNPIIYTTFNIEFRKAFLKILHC

Row | SMILES | Potency
1 | CC(=O)O[C@]1(C(C)=O)CC[C@H]2[C@@H]3C=C(Cl)C4=CC(=O)[C@@H]5C[C@@H]5[C@]4(C)[C@H]3CC[C@@]21C | inactive
2 | CCn1c2ccccc2c2cc(N)ccc21 | inactive
3 | Cn1c(=O)c2[nH]cnc2n(C)c1=O | inactive
4 | O=C(O)[C@H](O)[C@@H](O)[C@H](O)[C@H](O)CO | inactive
5 | CC(=O)NS(=O)(=O)c1ccc(N)cc1 | inactive
6 | C=C(C#N)C(=O)OCC | inactive
7 | CCCCCCCCCCCC(=O)OC | inactive
8 | CC(=O)N[C@@H](CS)C(=O)O | inactive
9 | CNNCc1ccc(C(=O)NC(C)C)cc1 | inactive
10 | CCC(C)(O)CCCC(C)C (stereo not given) | inactive
11 | NC(=S)NNC(N)=S | inactive
12 | CCO[Si](CCC#N)(OCC)OCC | inactive
13 | CCO[Si](CCCN)(OCC)OCC | inactive
14 | CC(=O)OC/C=C(C)/C=C/C=C(C)/C=C/C1=C(C)CCCC1(C)C | inactive
15 | CCCCC(CC)COC(=O)/C=C/c1ccc(OC)cc1 (stereo not given) | inactive
16 | O=C1O[C@H](CO)[C@@H](O)[C@H](O)[C@H]1O | inactive
17 | O=C1CCCCCCCCCCC1 | inactive
18 | Cc1ccc(C)c(O)c1 | inactive
19 | CC1(C)OC(=O)NC1=O | inactive
20 | COc1cc2c(c(OC)c1OC)-c1ccc(OC)c(=O)cc1[C@@H](NC(C)=O)CC2 | inactive

Row | SMILES | Potency
21 | O=C(O)CCCCC(=O)O | inactive
22 | COC(=O)[C@H](Cc1ccccc1)NC(=O)[C@@H](N)CC(=O)O (H-Asp-Phe-OMe) | inactive
23 | CCCCOC(=O)c1ccc(N)cc1 | inactive
24 | CC(O)CC(C)(C)O (stereo not given) | inactive
25 | CCCCOCCOCCOC(C)=O | inactive
26 | Cc1ccc(O)cc1 | inactive
27 | C#CCN(C)Cc1ccccc1 | inactive
28 | CN1C(=O)CC[C@H]1c1cccnc1 | inactive
29 | c1ccc2ccccc2c1 | inactive
30 | C[C@]12CC[C@@H]3c4ccc(O)cc4CC[C@H]3[C@@H]1CC[C@H]2O | inactive
31 | CN(C)CCN(Cc1cccs1)c1ccccn1 | inactive
32 | Cc1ccc(S(=O)(=O)NC(=O)NN2CCCCCC2)cc1 | inactive
33 | CCCCCC(=O)O | inactive
34 | Cc1cccc2ccccc12 | inactive
35 | COc1ccc2[nH]cc(CCNC(C)=O)c2c1 | inactive
36 | O=C1NC(=O)C(c2ccccc2)(c2ccccc2)N1 | inactive
37 | C[C@H]1C[C@H]2[C@@H]3CCC4=CC(=O)C=C[C@]4(C)[C@@]3(F)[C@@H](O)C[C@]2(C)[C@@]1(O)C(=O)CO | inactive
38 | NCCN | inactive
39 | CCCCCCCCC/C=C/CC1CC(=O)OC1=O (stereo not given) | inactive
40 | CC(C)(CO)CO | inactive

Source: PubChem BioAssay (Tox21)
